Tests used:
Settings in all cases: concentration: 1 μM, replicates: in singlicate; n = 1
STK36 = test system: STK36
STK39 = test system: STK39
SYK = test system: SYK
SgK110 = test system: SgK110
TAK1 = test system: T1, TAK1
T1 construct: gene MAP3K7

TAOK1 = test system: TAOK1
TAOK2 = test system: TAOK2
TAOK3 = test system: TAOK3
TBK1 = test system: TBK1
TEC = test system: TEC
TESK1 = test system: TESK1
TGFBR1 = test system: TGFBR1
TGFBR2 = test system: TGFBR2
TIE1 = test system: TIE1
TIE2 = test system: T2, TIE2
T2 construct: gene TEK

TLK1 = test system: TLK1
TLK2 = test system: TLK2
TNIK = test system: TNIK
TNK1 = test system: TNK1
TNK2 = test system: TNK2
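Also: KINOMEscan kinase panel screen.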

Compound | %Inh (STK36) | %Inh (STK39) | %Inh (SYK) | %Inh (SgK110) | %Inh (TAK1) | %Inh (TAOK1) | %Inh (TAOK2) | %Inh (TAOK3) | %Inh (TBK1) | %Inh (TEC) | %Inh (TESK1) | %Inh (TGFBR1) | %Inh (TGFBR2) | %Inh (TIE1) | %Inh (TIE2) | %Inh (TLK1) | %Inh (TLK2) | %Inh (TNIK) | %Inh (TNK1) | %Inh (TNK2)
CC(=O)Nc1cn2nc(Oc3cccc(NC(=O)c4cccc(C(F)(F)F)c4)c3)ccc2n1 | 0% | 15% | 14% | 0% | 21% | 0% | 34% | 0% | 57% | 18% | 13% | 9% | 0% | 81% | 65% | 0% | 0% | 38% | 68% | 0%
Cn1cc(-c2ccc3c(c2)CCN3C(=O)Cc2cc(F)cc(F)c2F)c2c(N)ncnc21 [GSK2634140] | 0% | 0% | 41% | 0% | 48% | 0% | 0% | 0% | 17% | 0% | 22% | 10% | 0% | 76% | 52% | 3% | 0% | 5% | 8% | 7%
c1ccc(Oc2ccc(Nc3ccnc4cc(-c5ccc(CN6CCCCC6)o5)ccc34)cc2)nc1 [GW567143] | 0% | 0% | 0% | 0% | 0% | 0% | 0% | 0% | 0% | 41% | 16% | 0% | 0% | 23% | 0% | 0% | 0% | 14% | 56% | 36%
Cc1cc(-c2c(-c3ccc(F)cc3)ncn2CCCN2CCOCC2)nc(N)n1 [SB-222517] | 18% | 7% | 26% | 40% | 3% | 0% | 38% | 0% | 42% | 0% | 14% | 0% | 0% | 27% | 20% | 0% | 34% | 0% | 26% | 0%
O=C(O)C(F)(F)F.O=c1[nH]ccc2nc(N[C@@H]3CCNC3)nc(Nc3cc(Cl)cc(Cl)c3)c12 [GSK2188764] | 17% | 75% | 84% | 3% | 99.1% | 34% | 3% | 18% | 54% | 0% | 8% | 25% | 0% | 0% | 0% | 62% | 73% | 96.5% | 41% | 4%
CNc1nccc(-c2ccc3c(N)n[nH]c3c2)n1 [GSK2206003] | 0% | 0% | 23% | 0% | 37% | 64% | 0% | 0% | 22% | 5% | 31% | 25% | 9% | 15% | 0% | 8% | 1% | 50% | 0% | 17%
COc1cccc(CC(=O)N2CCc3cc(-c4cn(C)c5ncnc(N)c45)ccc32)c1 [GSK2608899] | 17% | 22% | 26% | 0% | 43% | 2% | 0% | 3% | 25% | 19% | 21% | 0% | 6% | 82% | 42% | 15% | 0% | 81% | 0% | 0%
N#CC1(c2cccc(C(=O)Nc3cccc(Oc4ccc5nc(NC(=O)C6CC6)sc5n4)c3)c2)CC1 | 0% | 0% | 22% | 17% | 0% | 0% | 28% | 0% | 15% | 0% | 9% | 0% | 0% | 73% | 37% | 0% | 0% | 53% | 76% | 0%

Source: article PMC5540273 (PLoS ONE, 2017)
